This note sets out measurements from PubChem BioAssay (Tox21).

Experiment [1] has as its target Voltage-gated inwardly rectifying potassium channel KCNH2 (Homo sapiens) (UniProt Q12809). Nature of the experiment: Human Ether-a-go-go-Related Gene (hERG) channel small molecule antagonists: fluorescence cell-based qHTS assay (AID 1671200).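 Also: hERG-expressing U2OS cells given a thallium stimulus after FluxOR II dye loading; series mostly up to about 77 µM; nearly all actives have a fitted effect of over 50% in size.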 The gist of the method:
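Measured: Tl+ flux via fluorescence (480/540 nm) in hERG-expressing U2OS cells after 1 h dye loading at room temperature.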
For orientation: hERG is a cardiac potassium channel; its block is linked to QT prolongation.

The target in experiment [2] is Cytochrome P450 3A4 (Homo sapiens) (UniProt P08684). Kind of experiment: Cytochrome P450 Family 3 Subfamily A Member 4 (CYP3A4) small molecule antagonists: luciferase reporter qHTS assay (AID 1671201). Also: series mostly up to about 120 µM; nearly all actives have a fitted effect of over 50% in size. The gist of the method:
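Setup: enzyme-substrate mix, compound pin transfer, 10 min RT. Reaction: NADPH regeneration solution, 1 h RT. Readout: detection reagent stops turnover, luminescence measured after 20 min, expressed in relative luminescence units.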

For experiment [3], the target named is Cytochrome P450 2C19 (Homo sapiens) (UniProt P33261). Nature of the experiment: Cytochrome P450 Family 2 Subfamily C Member 19 (CYP2C19) small molecule antagonists: luciferase reporter qHTS assay (AID 1671197). Also: nearly all actives have a fitted effect of over 65% in size. Also: potency is read from the fitted curve at half-maximal effect. In short, it runs like this: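 CYP2C19 P450-Glo, 1536-well qHTS. Cpd + enzyme/proluciferin substrate 10 min RT; + NADPH regen, 37C 1 h; stop with luciferin detection reagent, 20 min RT, luminescence (RLU). Pos ctrl ketoconazole.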
Chain of Cytochrome P450 2C19 (Homo sapiens) (P33261 whole entry, looked up): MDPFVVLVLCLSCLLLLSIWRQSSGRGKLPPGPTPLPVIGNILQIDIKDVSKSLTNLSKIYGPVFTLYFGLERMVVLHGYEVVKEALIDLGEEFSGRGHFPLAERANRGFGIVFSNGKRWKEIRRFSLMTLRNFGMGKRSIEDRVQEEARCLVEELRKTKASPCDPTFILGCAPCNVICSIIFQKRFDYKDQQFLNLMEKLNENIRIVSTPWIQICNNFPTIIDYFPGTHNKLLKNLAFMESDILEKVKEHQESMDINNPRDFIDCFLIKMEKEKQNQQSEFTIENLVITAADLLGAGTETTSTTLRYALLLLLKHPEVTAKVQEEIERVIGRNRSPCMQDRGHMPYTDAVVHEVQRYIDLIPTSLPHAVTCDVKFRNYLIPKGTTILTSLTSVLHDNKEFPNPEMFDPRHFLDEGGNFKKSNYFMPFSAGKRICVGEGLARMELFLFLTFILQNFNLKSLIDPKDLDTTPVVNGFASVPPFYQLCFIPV
A general note: Reporter assays use an easily measured gene product as a stand-in for the process of interest.

Experiment [4] has as its target Cytochrome P450 1A2 (Homo sapiens) (UniProt P05177). Nature of the experiment: Cytochrome P450 Family 1 Subfamily A Member 2 (CYP1A2) small molecule antagonists: luciferase reporter qHTS assay (AID 1671199). Also: series mostly up to about 120 µM; nearly all actives have a fitted effect of over 50% in size. In short, it runs like this: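 Inhibition of CYP1A2 conversion of proluciferin to luciferin, detected by luminescence. Reaction run 1 h at room temperature with NADPH regeneration after brief compound preincubation.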

For experiment [5], the target named is Cytochrome P450 2C9 (Homo sapiens) (UniProt P11712). Kind of experiment: Cytochrome P450 Family 2 Subfamily C Member 9 (CYP2C9) small molecule antagonists: luciferase reporter qHTS assay (AID 1671198). Also: nearly all actives have a fitted effect of over 50% in size. Also: potency is read from the fitted curve at half-maximal effect. In short, it runs like this:
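Enzyme-substrate mix preincubated with compound 10 min at room temperature; reaction started with NADPH regeneration solution, 1 h 37C. Luminescent luciferin product read after 20 min detection reagent.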

Each structure is given as a SMILES string. “And” between values parts separate entries of the source, which are not always exact repeats. Identical values can stand only once. Records with an inconclusive call do not appear. Some compounds were tested as several samples or in several runs, with calls that do not always agree. The source made the active and inactive calls. Calls follow the shape of the dose curve; as a rule, active = well fitted curve in the direction sought with a large enough effect in the repeat runs; inconclusive = weak or mixed curves; inactive = no such curve, though single readings can be large; an effect the other way counts as inactive or inconclusive.

Chain of Cytochrome P450 3A4 (Homo sapiens) (P08684 whole entry, looked up): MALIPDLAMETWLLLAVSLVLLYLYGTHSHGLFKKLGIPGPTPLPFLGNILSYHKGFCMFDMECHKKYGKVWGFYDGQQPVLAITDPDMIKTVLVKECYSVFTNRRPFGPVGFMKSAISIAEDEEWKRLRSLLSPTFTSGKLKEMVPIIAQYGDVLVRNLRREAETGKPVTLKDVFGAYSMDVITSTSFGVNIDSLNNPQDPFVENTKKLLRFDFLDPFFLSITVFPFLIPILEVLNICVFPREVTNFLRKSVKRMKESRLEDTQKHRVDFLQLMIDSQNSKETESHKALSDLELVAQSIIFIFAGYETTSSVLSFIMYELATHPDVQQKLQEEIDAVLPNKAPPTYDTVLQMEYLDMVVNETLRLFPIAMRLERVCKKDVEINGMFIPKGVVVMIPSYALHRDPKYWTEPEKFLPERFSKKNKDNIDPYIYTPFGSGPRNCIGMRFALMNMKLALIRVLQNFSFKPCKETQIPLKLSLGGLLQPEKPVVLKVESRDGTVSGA
Chain of Cytochrome P450 1A2 (Homo sapiens) (P05177 whole entry, looked up): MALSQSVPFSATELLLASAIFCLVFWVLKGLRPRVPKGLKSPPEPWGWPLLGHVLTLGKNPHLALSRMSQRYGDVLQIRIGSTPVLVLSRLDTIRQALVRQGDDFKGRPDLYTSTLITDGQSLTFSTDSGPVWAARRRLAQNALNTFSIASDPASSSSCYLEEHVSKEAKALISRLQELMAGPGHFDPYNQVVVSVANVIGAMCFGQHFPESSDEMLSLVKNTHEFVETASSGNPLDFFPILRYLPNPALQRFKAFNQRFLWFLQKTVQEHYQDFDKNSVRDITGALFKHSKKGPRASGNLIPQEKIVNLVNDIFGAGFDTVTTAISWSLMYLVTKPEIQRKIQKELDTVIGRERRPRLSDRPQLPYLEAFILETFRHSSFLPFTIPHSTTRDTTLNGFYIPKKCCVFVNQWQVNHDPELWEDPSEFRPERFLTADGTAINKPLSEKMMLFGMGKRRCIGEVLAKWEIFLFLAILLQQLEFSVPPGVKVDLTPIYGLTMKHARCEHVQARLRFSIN
Chain of Cytochrome P450 2C9 (Homo sapiens) (P11712 whole entry, looked up): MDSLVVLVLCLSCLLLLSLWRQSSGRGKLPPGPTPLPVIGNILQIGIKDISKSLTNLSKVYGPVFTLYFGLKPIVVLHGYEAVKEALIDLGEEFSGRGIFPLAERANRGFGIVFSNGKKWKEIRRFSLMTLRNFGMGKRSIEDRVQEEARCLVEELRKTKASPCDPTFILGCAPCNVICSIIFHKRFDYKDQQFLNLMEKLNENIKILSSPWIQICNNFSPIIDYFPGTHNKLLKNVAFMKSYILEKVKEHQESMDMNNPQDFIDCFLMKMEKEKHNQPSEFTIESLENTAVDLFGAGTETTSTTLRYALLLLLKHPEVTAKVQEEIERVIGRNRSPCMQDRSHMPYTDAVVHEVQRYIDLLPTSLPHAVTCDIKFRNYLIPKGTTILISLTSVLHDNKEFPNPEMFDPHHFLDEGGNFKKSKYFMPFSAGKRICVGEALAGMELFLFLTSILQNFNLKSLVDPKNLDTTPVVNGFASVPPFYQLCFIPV
Chain of Voltage-gated inwardly rectifying potassium channel KCNH2 (Homo sapiens) (Q12809 whole entry, looked up): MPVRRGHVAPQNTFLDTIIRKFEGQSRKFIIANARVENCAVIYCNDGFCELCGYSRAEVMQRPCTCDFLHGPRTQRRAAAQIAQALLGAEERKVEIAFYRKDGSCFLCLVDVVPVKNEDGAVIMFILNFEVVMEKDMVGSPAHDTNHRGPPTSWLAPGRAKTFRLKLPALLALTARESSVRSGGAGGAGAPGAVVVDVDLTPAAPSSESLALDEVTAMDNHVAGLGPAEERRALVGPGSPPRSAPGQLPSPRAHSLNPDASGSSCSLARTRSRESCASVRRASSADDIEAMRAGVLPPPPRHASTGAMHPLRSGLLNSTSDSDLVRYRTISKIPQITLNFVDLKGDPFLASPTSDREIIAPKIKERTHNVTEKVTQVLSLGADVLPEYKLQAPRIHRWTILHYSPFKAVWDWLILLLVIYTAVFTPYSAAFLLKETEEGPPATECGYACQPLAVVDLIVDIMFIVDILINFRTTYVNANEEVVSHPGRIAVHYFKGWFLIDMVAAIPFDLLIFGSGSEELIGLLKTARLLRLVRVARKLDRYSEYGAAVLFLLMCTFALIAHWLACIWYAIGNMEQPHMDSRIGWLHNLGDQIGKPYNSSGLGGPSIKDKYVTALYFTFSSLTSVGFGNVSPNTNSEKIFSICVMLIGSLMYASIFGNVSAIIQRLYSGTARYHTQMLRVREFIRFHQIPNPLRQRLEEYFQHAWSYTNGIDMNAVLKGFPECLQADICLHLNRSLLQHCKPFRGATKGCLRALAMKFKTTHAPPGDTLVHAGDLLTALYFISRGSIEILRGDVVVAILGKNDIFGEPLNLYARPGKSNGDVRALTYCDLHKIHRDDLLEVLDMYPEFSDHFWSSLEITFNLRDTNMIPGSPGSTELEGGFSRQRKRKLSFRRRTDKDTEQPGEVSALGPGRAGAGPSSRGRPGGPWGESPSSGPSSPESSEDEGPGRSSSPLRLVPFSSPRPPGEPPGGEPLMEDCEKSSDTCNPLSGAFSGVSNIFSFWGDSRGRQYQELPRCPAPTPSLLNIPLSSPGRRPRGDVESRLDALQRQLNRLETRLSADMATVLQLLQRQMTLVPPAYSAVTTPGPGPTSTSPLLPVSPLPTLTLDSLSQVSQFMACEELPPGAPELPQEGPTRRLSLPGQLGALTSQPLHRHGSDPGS

As to `CCc1cc(C(N)=S)ccn1`, the Potency entry in experiment [1] was “inactive”.

On to `C[C@]12CC[C@@H]3c4ccc(O)cc4CC[C@H]3[C@@H]1CCC2=O`, for which the Potency result in experiment [1] is “inactive”.

For `CCOC(=O)C(C)(C)Oc1ccc(Cl)cc1`, in experiment [1], the Potency result is “inactive”.

In the case of `C[C@]12C[C@H](O)[C@H]3[C@@H](CCC4=CC(=O)CC[C@@]43C)[C@@H]1CC[C@@H]2C(=O)CO`, the Potency result in experiment [1] and in experiment [2] was “inactive” in each case.

For the compound `CC(=O)/C=C/C1=C(C)CCCC1(C)C`, the Potency in experiment [3] was 40.7 µM (active) and 39.9 µM (active) and 71 µM (active). Also, the Potency entry in experiment [4] and in experiment [1] was “inactive” each time.

As for `CC1=NN(c2ccccc2)C(=O)C1`, the Potency in experiment [3] is 71.4 µM (active) and inactive; in experiment [5], 11.3 µM (active) and 11.2 µM (active) and 17.4 µM (active). Further, the Potency result in experiment [1] is “inactive”.

On to `O=C(O)CN(CC(=O)O)CC(=O)O`, for which the Potency in experiment [3] was 36.1 µM (active) and inactive. In addition, the Potency result in experiment [5], in experiment [4], in experiment [1] and in experiment [2] was “inactive” in each case.

Regarding `Cn1cnc2c1c(=O)[nH]c(=O)n2C`, the Potency result in experiment [1] was “inactive”.

As to `NC(N)=NC(N)=NCCc1ccccc1`, the Potency entry in experiment [3] and in experiment [1] was “inactive” throughout.

Regarding `N[C@@H](Cc1c[nH]c2ccccc12)C(=O)O`, the Potency in experiment [3] was 31.8 µM (active) and inactive; in experiment [5] it was 71.1 µM (active). The Potency entry in experiment [1] was “inactive”.

Regarding `NC(=O)NO`, the Potency entry in experiment [1] is “inactive”.

Turning to `C=C(C)C(N)=O`, the Potency entry in experiment [3], in experiment [4] and in experiment [1] was “inactive” each time.
